Laboratory results taken from PubChem BioAssay (NCATS).
Values joined by “and” are separate entries in the source; they are usually repeats but may differ in a detail not shown here. Identical values can stand only once. Records with an inconclusive call do not appear. A structure can be active in one record and inactive in another. Active and inactive are the calls of the source. Calls come from the whole dose curve; as a rule, active = well fitted curve in the direction sought with a large enough effect; inconclusive = small, poorly fitted or top-dose-only effect, or another doubt; inactive = no such curve, though single readings can be large; an effect the other way counts as inactive or inconclusive.

How the values were obtained:
[1] = Viability qHTS for spleen associated tyrosine kinase inhibitor (SYKi) naive MV4-11 cells (AID 1963823); conditions: MV4-11 AML viability, CellTiter-Glo luminescence, 72 h; series mostly up to 45 µM; note: nearly all actives have a fitted effect of over 40% in size
Method in brief: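 qHTS, SYK inhibitor-naive MV4-11; 500 cells/well; 72 hr compound exposure, 37 C; CellTiter-Glo added, 10 min RT; luminescence read.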

[2] = Viability qHTS for spleen associated tyrosine kinase inhibitor (SYKi) drug resistant MV4-11 cells (AID 1963824); conditions: SYKi-resistant MV4-11 viability, CellTiter-Glo, 72 h; series mostly up to 45 µM; note: nearly all actives have a fitted effect of over 35% in size
Method in brief: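 SYK-inhibitor-resistant MV4-11 AML cells were seeded at 500 per well onto compound and cultured 72 hours (37 °C, 5% CO2). CellTiter-Glo was then added, and after 10 min at room temperature, luminescence gave viability.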

[3] = Quantitative highthroughput screen to assess conditional lethalithy of NOMO1 cells grown in RPMI1640 with dialyzed fetal bovine serum (RPMI+ds) (AID 1963877); conditions: NOMO1 in RPMI+dialyzed FBS viability, ATP luminescence, 48 h; series mostly up to 45.8 µM; note: nearly all actives have a fitted effect of over 30% in size;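 for Viability: 100% = DMSO control wells and 0% = empty wells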
Method in brief: (§1)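 Each medium arm—HPLM with 10% dialyzed FBS, or RPMI1640 with 5 mM glucose and 10% untreated or dialyzed FBS—was screened against an 11-point, 3-fold compound titration for 48 h at 37 °C, with CellTiter-Glo luminescence as endpoint.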

[4] = Quantitative highthroughput screen to assess conditional lethalithy of NOMO1 cells grown in Human Plasma-Like Medium with dialyzed fetal bovine serum (HPLM+ds) (AID 1963878); conditions: NOMO1 AML cells in HPLM+ds, CellTiter-Glo viability, 48 h; series mostly up to 45.8 µM; note: nearly all actives have a fitted effect of over 35% in size;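 for Viability: 100% = DMSO wells and 0% = empty wells on each plate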
Method in brief: as §1

[5] = Quantitative highthroughput screen to assess conditional lethalithy of P12 Ichikawa cells grown in Human Plasma-Like Medium with dialyzed fetal bovine serum (HPLM+ds) (AID 1963879); conditions: ATP luminescence, 48 h; Potency: viability; series mostly up to 45.8 µM; note: nearly all actives have a fitted effect of over 35% in size
Method in brief: as §1

[6] = Quantitative highthroughput screen to assess conditional lethalithy of SEM cells grown in Human Plasma-Like Medium with dialyzed fetal bovine serum (HPLM+ds) (AID 1963882); conditions: SEM B-ALL cells in HPLM+ds, CellTiter-Glo viability, 48 h; series mostly up to 45.8 µM; note: nearly all actives have a fitted effect of over 35% in size
Method in brief: as §1

[7] = Quantitative highthroughput screen to assess conditional lethalithy of SEM cells grown in RPMI1640 with unreated serum (RPMI+s) (AID 1963883); conditions: SEM B-ALL cells, CellTiter-Glo viability, 48 h; series mostly up to 45.8 µM; note: nearly all actives have a fitted effect of over 35% in size;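 for Viability: 100% = DMSO wells and 0% = empty wells without cells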
Method in brief: as §1

[8] = Cellular viability qHTS for adrenocortical cancer (ACC) cell line SW-13 (AID 1963989); conditions: SW-13 ACC cells viability, CellTiter-Glo, 48 h; activity (max response): stronger effect = lower value; note: nearly all actives have a fitted effect of over 65% in size;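 for activity (max response): cells grown in serum-free medium with ITS supplement; % is set by controls: 0 for no effect and ±100 for the full control effect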
Method in brief: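 IC50 and maximal-response values come from four-parameter logistic fits of titration data. SW-13 cells in serum-free medium received compounds (up to 46 uM final) for 48 h before CellTiter-Glo luminescence.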

[9] = Cellular viability qHTS for adrenocortical cancer (ACC) cell line NCI-H295R (AID 1963990); conditions: CellTiter-Glo ATP luminescence, 48 h; series mostly up to 46.1 µM; note: nearly all actives have a fitted effect of over 60% in size
Method in brief: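 Adrenocortical carcinoma cells, suspended at 300 000 cells/mL in serum-free DMEM plus ITS, rested overnight before pin transfer of compound. After two days' incubation, ATP-dependent luminescence was recorded and curve-fitted.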

[10] = Quantitative highthroughput screen to assess conditional lethalithy of P12 Ichikawa cells grown in RPMI1640 with dialyzed fetal bovine serum (RPMI+ds) (AID 1963880); conditions: ATP luminescence, 48 h; Potency: P12-Ichikawa viability; series mostly up to 45.8 µM; note: nearly all actives have a fitted effect of over 35% in size;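 for Viability: 100% = DMSO wells and 0% = empty wells on each plate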
Method in brief: as §1

[11] = Quantitative highthroughput screen to assess conditional lethalithy of P12 Ichikawa cells grown in RPMI1640 with untreated serum (RPMI+s) (AID 1963881); conditions: ATP luminescence, 48 h; Potency: viability; series mostly up to 45.8 µM; note: nearly all actives have a fitted effect of over 35% in size;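 for Viability: 100% = DMSO wells and 0% = empty wells without cells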
Method in brief: as §1

[12] = Quantitative highthroughput screen to assess conditional lethalithy of SEM cells grown in RPMI1640 with dialyzed fetal bovine serum (RPMI+ds) (AID 1963884); conditions: SEM B-ALL cells, RPMI+dialyzed FBS, CellTiter-Glo viability, 48 h; series mostly up to 45.8 µM; note: nearly all actives have a fitted effect of over 35% in size;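 for Viability: 100% = DMSO control wells and 0% = empty wells without cells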
Method in brief: as §1
Potency is the fitted concentration of half-maximal effect.

NNC(=O)c1ccncc1
active: Potency [5] 16.6 µM
inactive: Potency [1] | Potency [2] | Potency [3] | Potency [4] | Potency [6] | Potency [7] | activity (max response) [8] 13.1% and -0.369% | Potency [9]

CC(C)C[C@@H](N)[C@H](O)C(=O)N[C@H](C(=O)N[C@H](C(=O)N[C@@H](CC(=O)O)C(=O)O)C(C)C)C(C)C
inactive: Potency [1] | Potency [2] | Potency [3] | Potency [4] | Potency [5] | Potency [10] | Potency [11] | Potency [7] | activity (max response) [8] -8.42% | Potency [9]

NS(=O)(=O)c1ccc(Nc2nc(OCC3CCCCC3)c3[nH]cnc3n2)cc1
active: Potency [1] 580 nM | Potency [2] 0.651 µM | Potency [3] 0.59 µM | Potency [5] 0.0469 µM | Potency [10] 0.296 µM | Potency [11] 0.372 µM | Potency [7] 0.296 µM | Potency [12] 0.469 µM

COc1ccc(-c2ccc3ncc4c(c3c2)n(-c2ccc(N3CCNCC3)c(C(F)(F)F)c2)c(=O)n4C)cn1
active: Potency [1] 26.3 nM | Potency [2] 13 nM and 16.4 nM and 29.5 nM | Potency [3] 0.469 µM | Potency [4] 0.148 µM | Potency [5] 1.05 µM | Potency [10] 0.187 µM | Potency [6] 0.0743 µM | Potency [7] 0.0209 µM | Potency [8] 0.316 µM | Potency [9] 0.126 µM

CN(C)Cc1c(C(=O)NCCOc2ccc(C(=O)NO)cc2)oc2ccccc12
active: Potency [1] 326 nM and 296 nM | Potency [2] 259 nM and 235 nM | Potency [3] 4.18 µM | Potency [4] 4.18 µM | Potency [5] 2.35 µM | Potency [10] 2.96 µM | Potency [11] 2.09 µM | Potency [12] 1.48 µM | Potency [8] 1.26 µM

Cc1cnc(NC(=O)Nc2cc(Br)c(C)cc2OC[C@@H]2CNCCO2)cn1
active: Potency [1] 1320 nM | Potency [2] 1.18 µM | Potency [3] 1.66 µM | Potency [4] 1.18 µM | Potency [10] 13.2 µM | Potency [7] 0.935 µM | Potency [12] 0.59 µM | Potency [9] 2.51 µM

O=C(Nc1cn[nH]c1-c1nc2ccc(CN3CCOCC3)cc2[nH]1)NC1CC1
active: Potency [1] 25.9 nM | Potency [2] 73.1 nM and 51.7 nM and 132 nM | Potency [3] 18.7 µM | Potency [4] 14.8 µM | Potency [6] 0.0833 µM | Potency [7] 0.0418 µM | Potency [12] 0.0332 µM | Potency [8] 3.16 µM | Potency [9] 20 µM

N#Cc1c(N(CC(=O)O)CC(=O)O)sc(C(=O)O)c1CC(=O)O
inactive: Potency [1] | Potency [2] | Potency [3] | Potency [4] | activity (max response) [8] 0.42% | Potency [9]
active: Potency [5] 16.6 µM | Potency [6] 13.2 µM

C=CC(=O)Nc1cccc(Oc2nc(Nc3ccc(N4CCN(C)CC4)cc3)ncc2Cl)c1
active: Potency [1] 206 nM | Potency [2] 517 nM and 525 nM | Potency [3] 5.9 µM | Potency [6] 2.35 µM | Potency [7] 0.833 µM | Potency [12] 1.87 µM | Potency [8] 1.26 µM | Potency [9] 2.51 µM
inactive: Potency [4]

COc1cc2ncnc(-n3nc(-c4ccccn4)nc3N)c2cc1OC
inactive: activity (max response) [8] 10.9% | Potency [9]
active: Potency [1] 796 nM and 1.48 µM | Potency [2] 2.63 µM | Potency [3] 23.5 µM | Potency [4] 20.9 µM | Potency [11] 26.4 µM | Potency [6] 5.26 µM | Potency [7] 1.32 µM | Potency [12] 2.35 µM

Cc1cc(Nc2nc(N[C@@H](C)c3ccc(F)cc3)c(C#N)cc2F)n[nH]1
active: Potency [1] 651 nM | Potency [2] 580 nM and 590 nM | Potency [3] 2.64 µM | Potency [10] 2.09 µM | Potency [11] 2.35 µM | Potency [6] 3.32 µM | Potency [7] 2.96 µM | Potency [12] 2.64 µM | Potency [8] 3.16 µM

Cc1cn[nH]c1
active: Potency [4] 16.6 µM
inactive and 18.6 µM (active): Potency [2]
inactive: Potency [1] | Potency [3] | Potency [5] | Potency [10] | Potency [11] | Potency [12] | activity (max response) [8] 12.7% and 11.3% | Potency [9]

Cc1ccc2nc(NCCN)c3ncc(C)n3c2c1
active: Potency [1] 2310 nM | Potency [2] 4.61 µM and 2.63 µM | Potency [3] 26.4 µM | Potency [4] 23.5 µM | Potency [6] 11.8 µM | Potency [7] 23.5 µM | Potency [12] 20.9 µM | Potency [8] 6.31 µM | Potency [9] 8.91 µM

CC(C)C[C@H](NC(=O)[C@H](Cc1ccccc1)NC(=O)c1cnccn1)B(O)O
active: Potency [1] 13.2 nM | Potency [2] 9.4 nM and 11.8 nM | Potency [3] 0.0469 µM | Potency [4] 0.0469 µM | Potency [5] 0.0372 µM | Potency [10] 0.0372 µM | Potency [11] 0.0372 µM | Potency [6] 0.0209 µM | Potency [7] 0.0187 µM | Potency [12] 0.0166 µM | Potency [8] 20.6 nM and 79.4 nM | Potency [9] 8.2 nM and 35.5 nM
